From PubChem BioAssay (NCATS)
Records with an inconclusive call do not appear. Entries that show only a call come without a potency. Calls of active or inactive are those of the source. The call rests on the fitted dose curve; in most records, active means well fitted inhibition curve with a large enough effect; inconclusive means small, poorly fitted or top-dose-only effect; inactive means no such curve, though single readings can be large or run the other way.

biological target: Cytochrome P450 3A7 (Homo sapiens) (UniProt P24462); experiment: Cytochrome P450 family 3 subfamily A member 7 (CYP3A7) small molecule antagonists: luciferase biochemical qHTS assay (AID 1963596); details: P450-Glo CYP3A7 enzyme luminescence, 1 h; series mostly up to 57.4 µM; further: nearly all actives have a fitted effect of over 40% in size
Sequence (P24462 whole entry, looked up): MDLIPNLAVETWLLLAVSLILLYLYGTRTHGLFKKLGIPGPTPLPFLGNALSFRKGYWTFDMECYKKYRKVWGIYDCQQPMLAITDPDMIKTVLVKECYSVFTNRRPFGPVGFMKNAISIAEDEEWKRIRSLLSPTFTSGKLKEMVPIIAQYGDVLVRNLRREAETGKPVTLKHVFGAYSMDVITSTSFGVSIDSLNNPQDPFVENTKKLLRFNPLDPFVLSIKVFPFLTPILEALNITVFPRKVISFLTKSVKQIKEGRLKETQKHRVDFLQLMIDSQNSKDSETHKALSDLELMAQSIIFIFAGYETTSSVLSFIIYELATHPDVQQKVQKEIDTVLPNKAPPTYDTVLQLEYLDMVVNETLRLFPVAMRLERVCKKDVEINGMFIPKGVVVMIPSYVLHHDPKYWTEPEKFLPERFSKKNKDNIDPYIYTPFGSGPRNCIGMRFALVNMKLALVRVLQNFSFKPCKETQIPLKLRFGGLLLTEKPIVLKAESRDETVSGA
Source text: National Center for Advancing Translational Sciences [NCATS] Assay Overview: Cytochrome P450 (CYP) enzymes are membrane-bound hemeproteins that play a key role in metabolism of drugs and xenobiotics. The CYP3A subfamily is the most abundant, representing 30% of the total adult hepatic CYP content, whereas CYP3A7 is found predominantly in human fetal liver and accounts up to 50% of the total fetal hepatic CYP content. Testing the effect of chemicals on CYP isozymes is useful to minimize the adverse drug reactions and toxicities in the drug development process. Chemicals were tested for their effect on CYP enzyme activities by using P450-Glo (TM) screening systems (Promega Corporation, Madison, WI). These systems provide a luminescent method containing proluciferin substrates and are converted to luciferin products by CYP isozymes. The luciferin products formed are detected with a luciferin detection reagent, and the amount of light produced is proportional to CYP activity. P450-Glo (TM) CYP3A7 screening system (Catalog. No. V8812) was used to detect the compounds that interfere with CYP3A7 activity. The positive control compound used for CYP3A7 assay is ketoconazole (Sigma-Aldrich, St. Louis, MO).
Assay Protocol Summary: Two ul of enzyme-substrate mix was dispensed into medium binding white/solid 1536-well plates (Greiner Bio-One North America Inc., Monroe, NC) using a Flying Reagent Dispenser (FRD, Aurora Discovery, San Diego, CA). Compounds dissolved in DMSO, and positive control (ketoconazole) were transferred to the assay plates at 23 nl using a Pintool station (Wako, San Diego, CA). The assay plates were incubated at room temperature for 10 min. Then 2 ul of NADPH regeneration solution was added to each well of the assay plates using an FRD and incubated at room temperature for 1 h. The reaction was stopped by adding 4 ul of detection reagent using an FRD and after 20 min incubation at room temperature the luminescence signal was measured using a ViewLux plate reader (Perkin Elmer, Shelton, CT). Data were expressed as relative luminescence units.
Potency means the concentration at half of the fitted maximal effect.

| Compound | Potency |
| --- | --- |
| CCN1CCc2nc(N)oc2CC1 | inactive |
| NC(CSCC(=O)O)C(=O)O (stereo not given) | inactive |
| Cc1cc(C)cc(NC(=O)Cn2c(=O)n(-c3ccc(C)c(C)c3)c(=O)c3oc4ccccc4c32)c1 | inactive |
| Nc1nc(N)nc(-c2cc(Cl)ccc2Cl)n1 | inactive |
| O=C(O)c1ccccc1S | inactive |
| CCCCC/C(C=O)=C\c1ccccc1 | inactive |
| O=C(O)Cc1cccc2ccccc12 | inactive |
| CCOc1ccc(C(=O)OCCN(CC)CC)cc1 | inactive |
| CC(C)C(=O)c1c(C(C)C)nn2ccccc12 | inactive |
| CN1CCN(c2c(F)cc3c(=O)c(C(=O)O)cn(CCF)c3c2F)CC1 | inactive |
| c1ccc2ccccc2c1 | inactive |
| Nc1ccc(C(=O)Nc2ccccc2N)cc1 | 17.4 µM (active) |
| COc1ccc(NC(=O)N2CCc3c2ccc2ccccc32)cc1N1CCN(C)CC1 | inactive |
| CN1CC2CN(c3ccc4oc5ccccc5c(=O)c4c3)CC2C1 (stereo not given) | inactive |
| COc1cc2c(Nc3ccc(Cl)c(Cl)c3F)ncnc2cc1OCC1C[C@@H]2CN(C)C[C@@H]2C1 (stereo not given in full) | inactive |
| COC(=O)Nc1nc2ccc(C(=O)C3CC3)cc2[nH]1 | inactive |
| NC(N)=NS(=O)(=O)c1ccc(N)cc1 | inactive |
| O=C(C1CC1)N1CC[C@@H](Cc2n[nH]c(=O)n2-c2ccc(-c3ccc4occc4c3)cc2)C1 | 0.536 µM (active) |
| CCCC(CCC)C(N)=O | inactive |
| O=C(NCC(O)CO)c1ccncc1Nc1ccc(I)cc1F (stereo not given) | inactive |

| Compound | Potency |
| --- | --- |
| O=C(Nc1cccnn1)N1CCN(c2nccc(-c3ccc(F)c(F)c3)n2)CC1 | inactive |
| Cc1ccc(-c2ccccc2C#N)cc1 | inactive |
| CN(C(=O)C(Cl)Cl)c1ccc(OC(=O)c2ccco2)cc1 | inactive |
| CC1CC(OC(=O)C(O)c2ccccc2)CC(C)(C)N1C (stereo not given) | inactive |
| CO/N=C(/C(=O)N[C@@H]1C(=O)N2C(C(=O)[O-])=C(C[n+]3ccn4ncccc43)CS[C@H]12)c1nsc(N)n1 | inactive |
| C#CCN(C)Cc1ccccc1 | inactive |
| Cc1cc(-c2cc(OC(=O)c3ccccc3)ccc2Cl)cc2nnc(Nc3ccc(OCCN4CCCC4)cc3)nc12 | inactive |
| N[C@@H]1CCCCN(c2c(F)cc3c(=O)c(C(=O)O)cn(C4CC4)c3c2Cl)C1 | inactive |
| Cc1noc(=O)c2ccc(NC(=O)C(O)(CC(C)(C)c3cccc4c3OCC4)C(F)(F)F)cc12 (stereo not given) | inactive |
| O=C1NCC2(CCN(CCc3ccccc3)CC2)O1 | inactive |
| NCCCCCC(=O)O | inactive |
| NC(=O)NC1N=C([O][Al])NC1=O (stereo not given) | 12.3 µM (active) |
| FC(F)(F)c1ccccc1-c1cc(C(F)(F)F)c2nc(C3=NOC4(CCCCC4)C3)[nH]c2c1 | inactive |
| O=C1CCC(N2C(=O)c3ccccc3C2=O)C(=O)N1 (stereo not given) | inactive |
| CCN1C[C@H](C)n2c(c(O)c3c(=O)n(Cc4ccc(F)c(Cl)c4)nc(C(=O)NC)c32)C1=O | inactive |
| O=C(NCC(=O)N1CCCC1)Nc1ccc2cnccc2c1 | inactive |
| CC(CN(C)C)C(C)(O)Cc1ccc(Cl)cc1 (stereo not given) | inactive |
| O=C(Nc1nc2ccccc2n1CCc1ccccc1)c1ccccc1 | inactive |
| Nc1ncn([C@H]2C[C@H](O)[C@@H](CO)O2)c(=O)n1 | inactive |
| CCNC(=O)C1CC(F)(c2ccc(CN3CCCC3)c(F)c2)C1 (stereo not given) | inactive |
